Laboratory results as given in PubChem BioAssay (NCATS).
Results filed as inconclusive are left out. Active and inactive are the calls of the source. Calls come from the whole dose curve; as a rule, active = well fitted curve in the direction sought with a large enough effect; inconclusive = small, poorly fitted or top-dose-only effect, or another doubt; inactive = no such curve, though single readings can be large; an effect the other way counts as inactive or inconclusive.

Legend:
[1] = P-glycoprotein substrates identified in KB-8-5-11 adenocarcinoma cell line, qHTS therapeutic library screen (AID 1346987); note: nearly all actives have a fitted effect of over 65% in size; note: potency is the fitted concentration of half-maximal effect
Summary of the method: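 KB-8-5-11: colchicine-selected sub-line of KB-3-1 over-expressing P-gp; assay medium lacked colchicine. 72 h drug exposure at 37 degree C, CellTiter-Glo.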

[2] = tested on: Zika virus NS2B-NS3 protease (linked construct); test: Primary screen NINDS Rhodamine qHTS for Zika virus inhibitors (AID 1347160); note: % is set by controls: 0 for no effect and ±100 for the full control effect; nearly all actives have a fitted effect of over 55% in size
Summary of the method: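 Kinetic fluorescence (Ex 480 nm, Em 540 nm) over 15 min with 1.5 microM Rhodamine110 peptide and 25 nM linked protease.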

[3] = target: Calcium and integrin-binding protein 1 (Homo sapiens) (UniProt Q99828); test: Primary qHTS for Identification of Calcium Integrin Binding Protein 1 (CIB1) Competitor (AID 1508620);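 note: GST tagged CIB1 binding a fluorescein labelled alphaIIb integrin peptide tracer; top concentration of the series differs between compounds; % is set by controls: 0 for no effect and ±100 for the full control effect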
Summary of the method: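 Fluorescence polarization competition: CIB1-GST (1 uM final) preincubated with compound 15 min at room temperature, then FITC-labeled alphaIIb peptide (100 nM final) added for another 15 min. Polarization read at Ex 480/Em 540.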

[4] = target: Glutathione peroxidase 1 (Homo sapiens) (UniProt P07203); test: Primary qHTS Assay for Inhibitors of Recombinant Selenoprotein Glutathione Peroxidase 1 (GPX1) (AID 1845191); note: nearly all actives have a fitted effect of over 65% in size
Summary of the method: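 Recombinant GPX1 (10 nM final) was preincubated with compound for 30 min at room temperature, then reacted with 1 mM GSH, 0.5 mM CHP, 0.5 mM NADPH and 100 nM glutathione reductase; NADPH fluorescence (340/450 nm) was read at 0 and 15 min.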

[5] = target: Phospholipid hydroperoxide glutathione peroxidase GPX4 (Homo sapiens) (UniProt P36969); test: Primary qHTS Assay for Inhibitors of Recombinant Selenoprotein Glutathione Peroxidase 4 (GPX4) (AID 1845192); note: % is set by controls: 0 for no effect and ±100 for the full control effect; nearly all actives have a fitted effect of over 65% in size
Summary of the method: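 GR-coupled readout: 100 nM GR, 1 mM GSH, 0.5 mM NADPH; NADPH fluorescence (ex 340/em 450 nm) read at t=0 and after 15 min RT. GPX4 200 nM, preincubated 30 min with compound; substrate 0.5 mM CHP.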

[6] = target: Luciferin 4-monooxygenase (Photinus pyralis) (UniProt P08659); test: Primary firefly luciferase (FLuc) qHTS assay for identification of artifact compounds. (AID 1845220); details: outcome: dose series up to 54.1 µM unless noted; note: nearly all actives have a fitted effect of over 60% in size
Summary of the method: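 In this counter-screen for luciferase artifacts, test compounds met substrate (10 uM each luciferin and ATP) before 10 nM enzyme started the reaction. Light output was measured 5 min later.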

[7] = tested on: Nanoluciferase (engineered Oplophorus gracilirostris luciferase); test: Primary Nanoluciferase (NLuc) qHTS assay for identification of artifact compounds. (AID 1845222);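 note: NLuc secreted into diluted conditioned medium of S16 cells; 0% = DMSO and -100% = no enzyme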
Summary of the method: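 Using secreted nanoluciferase in S16 culture medium (0.22 um filtered, 1:55 dilution), compounds were preincubated 15 min at RT. Signal was generated with Nano-Glo reagent (1:100) over 5 min.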

CRL-7250 = normal cell line; test: Cytotoxic Profiling of Annotated Libraries Using Quantitative High-Throughput Screening (AID 1296008); details: Five cell lines viability, CellTiter-Glo ATP luminescence, 48-72 h; max response: hits give low values; note: nearly all actives have a fitted effect of over 60% in size; for max response: % is set by controls: 0 for no effect and ±100 for the full control effect
Summary of the method: (§1)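 Compounds were pin-transferred onto cells and incubated 48 or 72 hr at 37 degree Celsius, 95% humidity. CellTiter-Glo was added, plates sat 10 min at room temperature, then ATP-coupled luminescence was imaged as the viability read-out.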

NIH3T3 = test: as above; details: Five cell lines viability, CellTiter-Glo ATP luminescence, 48-72 h; max response: hits give low values
Summary of the method: as §1

C33A = test: Primary qHTS to identify gynecologic anti-cancer compounds using libraries of approved drugs and bioactive compounds (AID 1345084); details: Gynecologic cancer cell panel viability, ATPlite luminescence, 48 h; series mostly up to 57.5 µM; note: nearly all actives have a fitted effect of over 55% in size; note: potency is the fitted concentration of half-maximal effect
Summary of the method: (§2)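 Cells, 1,000 per well, plated 16 h, then exposed 48 h at 37 C to compounds. Viability by ATPlite luminescence after 15 min at room temperature.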

CASKI = test: as above; details: Gynecologic cancer cell panel viability, ATPlite luminescence, 48 h; series mostly up to 57.5 µM
Summary of the method: as §2

Es-2 = test: as above; details: Gynecologic cancer cell panel viability, ATPlite luminescence, 48 h; series mostly up to 57.5 µM
Summary of the method: as §2

HeLa = test: as above; details: Gynecologic cancer cell panel viability, ATPlite luminescence, 48 h; series mostly up to 57.5 µM
Summary of the method: as §2

Hek293T = test: as above; details: Gynecologic cancer cell panel viability, ATPlite luminescence, 48 h, control line for the selectivity index; series mostly up to 57.5 µM
Summary of the method: as §2

JEG-3 = test: as above; details: Gynecologic cancer cell panel viability, ATPlite luminescence, 48 h; series mostly up to 57.5 µM
Summary of the method: as §2

OV90 = test: as above; details: Gynecologic cancer cell panel viability, ATPlite luminescence, 48 h; series mostly up to 57.5 µM
Summary of the method: as §2

PA-1 = test: as above; details: Gynecologic cancer cell panel viability, ATPlite luminescence, 48 h; series mostly up to 57.5 µM
Summary of the method: as §2

Tov-21-G = test: as above; details: Gynecologic cancer cell panel viability, ATPlite luminescence, 48 h; series mostly up to 57.5 µM
Summary of the method: as §2

Tov112D = test: as above; details: Gynecologic cancer cell panel viability, ATPlite luminescence, 48 h; series mostly up to 57.5 µM
Summary of the method: as §2

CAOV3 = test: as above; details: Gynecologic cancer cell panel viability, ATPlite luminescence, 48 h; series mostly up to 57.5 µM
Summary of the method: as §2

Chain of Phospholipid hydroperoxide glutathione peroxidase GPX4 (Homo sapiens) (P36969 whole entry, looked up): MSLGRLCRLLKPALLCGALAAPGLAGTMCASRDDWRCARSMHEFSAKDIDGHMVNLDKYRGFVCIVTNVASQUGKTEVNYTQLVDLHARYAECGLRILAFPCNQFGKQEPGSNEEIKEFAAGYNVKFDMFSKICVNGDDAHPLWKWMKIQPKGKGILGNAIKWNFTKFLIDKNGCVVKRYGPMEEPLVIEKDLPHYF
Chain of Glutathione peroxidase 1 (Homo sapiens) (P07203 whole entry, looked up): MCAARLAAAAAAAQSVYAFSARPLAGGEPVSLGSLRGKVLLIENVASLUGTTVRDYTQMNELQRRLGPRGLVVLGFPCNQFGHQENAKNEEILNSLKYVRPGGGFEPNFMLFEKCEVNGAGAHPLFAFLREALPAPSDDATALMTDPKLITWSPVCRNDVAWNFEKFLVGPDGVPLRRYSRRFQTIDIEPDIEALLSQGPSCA
Chain of Calcium and integrin-binding protein 1 (Homo sapiens) (Q99828 whole entry, looked up): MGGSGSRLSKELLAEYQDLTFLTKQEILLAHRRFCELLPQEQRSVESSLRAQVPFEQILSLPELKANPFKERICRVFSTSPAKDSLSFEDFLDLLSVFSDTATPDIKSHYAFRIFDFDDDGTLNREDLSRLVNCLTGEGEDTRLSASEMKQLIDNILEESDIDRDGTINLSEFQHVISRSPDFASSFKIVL

Cc1cccc(NC(=O)NC2N=C(c3ccccc3)c3ccccc3N(CC(=O)c3ccccc3C)C2=O)c1 (centres undefined)
inactive: Potency [1] | Potency [2] | Potency [3] | Potency [4] | Potency [5] | outcome [6] | Potency [7] | max response (CRL-7250) 0.833% | outcome (NIH3T3) | Potency (C33A) | Potency (CASKI) | Potency (Es-2) | Potency (HeLa) | Potency (Hek293T) | Potency (JEG-3) | Potency (OV90) | Potency (PA-1) | Potency (Tov-21-G) | Potency (Tov112D)

NCCCCCNC1(c2ccccc2)CCCCC1
inactive: Potency [1] | Potency [2] | Potency [3] | Potency [4] | Potency [5] | outcome [6] | Potency [7] | max response (CRL-7250) -4.91% | max response (NIH3T3) -1.15% | Potency (C33A) | Potency (CAOV3) | Potency (CASKI) | Potency (Es-2) | Potency (HeLa) | Potency (Hek293T) | Potency (JEG-3) | Potency (OV90) | Potency (PA-1) | Potency (Tov-21-G) | Potency (Tov112D)

CC(=O)OC[C@]12[C@H](OC(C)=O)C(=O)[C@@H]3[C@@H](O)[C@@]14O[C@@]3(C)COC(=O)c1cccnc1[C@@H](C)[C@H](C)C(=O)O[C@@H]([C@H](OC(C)=O)[C@@H]2OC(C)=O)[C@]4(C)O
inactive: Potency [1] | Potency [3] | Potency [4] | Potency [5] | outcome [6] | Potency [7] | outcome (CRL-7250) | max response (NIH3T3) 0.381% | Potency (C33A) | Potency (CAOV3) | Potency (CASKI) | Potency (Es-2) | Potency (HeLa) | Potency (Hek293T) | Potency (JEG-3) | Potency (OV90) | Potency (Tov-21-G) | Potency (Tov112D)

C#CC1(O)CCC2C3CCC4=CC(=O)CCC4=C3C=CC21C (centres undefined)
active: Potency [1] 2910 nM | Potency (HeLa) 1120 nM | Potency (PA-1) 11200 nM
inactive: Potency [2] | Potency [3] | Potency [4] | outcome [6] | Potency [7] | max response (CRL-7250) -2.47% | Potency (C33A) | Potency (CAOV3) | Potency (CASKI) | Potency (Es-2) | Potency (Hek293T) | Potency (JEG-3) | Potency (OV90) | Potency (Tov-21-G) | Potency (Tov112D)

COC(=O)C12C(=O)C(C)(O)C(=O)C1(C)C(C)=CC1C3(C=O)CCC(OC(C)=O)C(C)(C)C3CCC12C (centres undefined)
inactive: Potency [1] | Potency [3] | Potency [4] | Potency [5] | outcome [6] inactive [at 25.7 µM] | Potency [7] | max response (CRL-7250) -2.11% | max response (NIH3T3) -2.03% | Potency (C33A) | Potency (CAOV3) | Potency (CASKI) | Potency (Es-2) | Potency (HeLa) | Potency (Hek293T) | Potency (JEG-3) | Potency (OV90) | Potency (PA-1) | Potency (Tov-21-G) | Potency (Tov112D)
